Test results taken from PubChem BioAssay AID449739 (Vanderbilt High Throughput Screening Facility, 2010).
The campaign covered roughly 100,000 compounds. About 4,200 (4.2%) were called active.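 The calls were made as follows: active = single-dose well whose peak fluorescence ratio is a statistical outlier from its plate by either plate-standardised score or position-corrected B-score; inactive = the rest.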 This excerpt belongs to a sample that is enriched for actives.

Target: Voltage-dependent T-type calcium channel subunit alpha-1H (Homo sapiens) (UniProt O95180)
Test: Cav3.2 calcium influx blockers – cell-based, Fluo-4 calcium fluorescence, FDSS, MLSMR library, primary screen (AID 449739)
Conditions: Cav3.2-expressing cells, at 10 µM, active compounds read low

Sequence of Voltage-dependent T-type calcium channel subunit alpha-1H (Homo sapiens) (O95180 whole entry, looked up): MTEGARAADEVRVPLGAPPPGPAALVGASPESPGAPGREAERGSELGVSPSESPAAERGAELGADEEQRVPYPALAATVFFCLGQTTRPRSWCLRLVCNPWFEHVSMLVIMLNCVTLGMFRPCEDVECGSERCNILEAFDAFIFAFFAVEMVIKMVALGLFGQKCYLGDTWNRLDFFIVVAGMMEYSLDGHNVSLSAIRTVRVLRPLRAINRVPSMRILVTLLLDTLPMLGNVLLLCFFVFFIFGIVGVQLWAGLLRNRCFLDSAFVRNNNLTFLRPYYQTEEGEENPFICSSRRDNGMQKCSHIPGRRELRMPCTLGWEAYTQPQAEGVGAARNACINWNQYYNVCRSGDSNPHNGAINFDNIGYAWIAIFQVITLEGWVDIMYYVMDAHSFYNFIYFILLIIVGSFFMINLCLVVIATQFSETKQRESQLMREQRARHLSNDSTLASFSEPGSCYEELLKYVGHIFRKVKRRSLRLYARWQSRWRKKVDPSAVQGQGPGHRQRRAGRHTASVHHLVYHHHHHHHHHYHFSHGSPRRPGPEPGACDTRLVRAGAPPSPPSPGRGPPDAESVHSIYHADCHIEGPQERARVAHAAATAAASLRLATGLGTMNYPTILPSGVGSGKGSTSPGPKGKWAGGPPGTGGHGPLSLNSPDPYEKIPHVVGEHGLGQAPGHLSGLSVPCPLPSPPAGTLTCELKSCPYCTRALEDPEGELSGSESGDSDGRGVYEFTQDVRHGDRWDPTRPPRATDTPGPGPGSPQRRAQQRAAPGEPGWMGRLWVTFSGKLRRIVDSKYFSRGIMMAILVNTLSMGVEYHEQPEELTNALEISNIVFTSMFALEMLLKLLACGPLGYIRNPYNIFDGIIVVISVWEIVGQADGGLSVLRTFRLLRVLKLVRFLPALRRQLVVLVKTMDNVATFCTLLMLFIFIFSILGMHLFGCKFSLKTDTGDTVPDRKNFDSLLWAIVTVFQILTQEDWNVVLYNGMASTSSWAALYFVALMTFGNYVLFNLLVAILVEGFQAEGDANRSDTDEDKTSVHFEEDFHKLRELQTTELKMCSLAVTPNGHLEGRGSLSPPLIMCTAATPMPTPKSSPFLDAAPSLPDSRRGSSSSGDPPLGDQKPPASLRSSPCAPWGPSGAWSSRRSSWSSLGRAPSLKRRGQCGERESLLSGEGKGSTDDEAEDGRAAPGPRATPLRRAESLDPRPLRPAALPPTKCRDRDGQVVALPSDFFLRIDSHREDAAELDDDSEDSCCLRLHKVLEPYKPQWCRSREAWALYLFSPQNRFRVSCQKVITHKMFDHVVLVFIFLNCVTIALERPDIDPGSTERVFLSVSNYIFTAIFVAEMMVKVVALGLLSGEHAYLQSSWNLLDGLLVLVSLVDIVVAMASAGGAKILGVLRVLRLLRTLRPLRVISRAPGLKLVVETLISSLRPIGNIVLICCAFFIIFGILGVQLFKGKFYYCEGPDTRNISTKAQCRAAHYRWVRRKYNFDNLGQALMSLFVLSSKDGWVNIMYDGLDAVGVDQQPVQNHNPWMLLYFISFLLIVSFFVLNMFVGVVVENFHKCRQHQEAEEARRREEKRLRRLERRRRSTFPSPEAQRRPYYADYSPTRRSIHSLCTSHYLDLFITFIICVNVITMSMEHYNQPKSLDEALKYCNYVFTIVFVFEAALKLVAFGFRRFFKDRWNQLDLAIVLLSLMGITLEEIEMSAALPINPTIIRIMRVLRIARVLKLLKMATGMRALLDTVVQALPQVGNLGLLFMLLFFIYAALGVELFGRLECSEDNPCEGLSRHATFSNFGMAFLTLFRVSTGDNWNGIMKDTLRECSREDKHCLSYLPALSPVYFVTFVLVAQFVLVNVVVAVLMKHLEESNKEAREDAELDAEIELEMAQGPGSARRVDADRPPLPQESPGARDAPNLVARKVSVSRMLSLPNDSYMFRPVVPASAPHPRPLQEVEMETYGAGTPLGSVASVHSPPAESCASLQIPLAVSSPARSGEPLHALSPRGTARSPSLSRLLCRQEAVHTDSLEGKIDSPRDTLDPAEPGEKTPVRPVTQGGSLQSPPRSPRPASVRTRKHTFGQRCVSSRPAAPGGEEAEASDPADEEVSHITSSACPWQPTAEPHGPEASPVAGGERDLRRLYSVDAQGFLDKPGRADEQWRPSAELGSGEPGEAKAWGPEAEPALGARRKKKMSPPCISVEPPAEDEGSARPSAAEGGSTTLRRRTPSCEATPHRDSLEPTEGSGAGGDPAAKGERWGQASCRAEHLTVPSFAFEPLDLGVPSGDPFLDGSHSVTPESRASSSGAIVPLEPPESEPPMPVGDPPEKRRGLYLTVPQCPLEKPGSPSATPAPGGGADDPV

B-score, active:
CCOC(=O)c1cc2n(c1N)-c1ccccc1C2=O -9.74
CSc1nc(N(C)NC(=O)c2cccc(C)c2)c2ccccc2n1 -7.16
O=C(/C=C/c1ccccc1)N/C(=C/c1ccccc1)C(=O)Nc1ccccc1O -8.64
Cc1ccc(CN(N=Nc2nonc2N)c2nonc2N)c(C)c1 -6.83
COC(=O)C1=C(C)N(C)C(C)=C(C(=O)OC)C1c1cccc(Br)c1 -4.38
CCOC(=O)C1=C(CN2CCc3ccccc32)NC(=O)NC1c1ccc(Cl)cc1 (centres undefined) -5.78
CCOc1ccc(N(CC(=O)OC)S(=O)(=O)c2c(C)noc2C)cc1 -5.9
Cc1cc2ncn(CCCCOc3ccccc3)c2cc1C -4.34
CCC(=O)OCc1c(C(F)(F)F)nn(C)c1Oc1cccc(C(F)(F)F)c1 -5.08
COc1cccc(NC(=O)c2nn(C34CC5CC(CC(C5)C3)C4)cc2[N+](=O)[O-])c1 -4.14
CC(C)CNC(=O)CC(c1ccccc1)c1c(O)ccc2ccccc12 (centres undefined) -6.12
CCN(CC)S(=O)(=O)c1ccc(N(C)Cc2ccc(C(F)(F)F)cc2)nc1 -5.7

B-score, inactive:
N=c1ccn(CC(=O)NC(N)=O)c2ccccc12 1.07
CC(=O)c1cnc(SCCN2C(=O)c3ccccc3C2=O)nc1C -0.173
CCOC(=O)c1cc2n(c1C)-c1ccccc1C2=O -0.985
CCOC(=O)Nc1ccccc1N1C(=O)c2ccccc2C1=O 0.477
COc1ccc(C(=O)NN(C)c2nc(-c3ccccc3)cc(C)c2S(C)(=O)=O)cc1 1.17
CN(NC(=O)c1ccccc1)c1nc2ccccc2nc1C(F)(F)F -0.171
O=C(/C=C/c1ccccc1)c1ccccc1O 0.49
CCc1ccccc1NC(=O)/C(=C/c1ccccc1)c1ccccc1 -4.21
COC(=O)c1c(-c2ccsc2)oc2ccc(-c3cc(OC)c(OC)c(OC)c3)cc12 -0.846
CCO[C@@H]1OC(C(=O)N2CCOCC2)=C[C@H](C)[C@H]1CCCO 0.155
Cc1ccc(NC(=O)N2CCSc3ccccc32)cc1 -0.746
c1ccc(COc2ccccc2CNCc2cccnc2)cc1 -0.314
CC1(C)CC(=O)C(C=NCCN2CCN(C(=S)Nc3cccc(Cl)c3)CC2)=C(O)C1 -0.563
Cc1ccc(C)c(CSc2nc(-c3ccco3)nc3c2c(=O)n(C)c(=O)n3C)c1 -0.668
COc1ccc(CNC(=O)C2CC(c3ccc(C(F)(F)F)cc3)=NO2)cc1 (centres undefined) -2.34
O=C(C1=C[C@H](c2coc3ccccc3c2=O)C[C@H](OCc2ccc(CO)cc2)O1)N1CCN(Cc2ccccc2)CC1 -1.94
O=C1NC[C@@H](Cc2ccc(O)cc2)N(CCc2cccc(F)c2)C1=O -1.22
CCN1C(=O)N[C@@H](c2ccccc2)C(C(=O)OC)=C1C -0.116
COCCN1C(=O)N[C@@H](c2ccccc2)C(C(=O)OC)=C1C 0.0333
CCc1ccc(/C=N/NC(=O)c2ccc(OC3CCCC3)cc2)s1 -0.109
CCOC(=O)C1=C(CN2CCc3ccccc32)NC(=O)NC1c1cccc([N+](=O)[O-])c1 (centres undefined) -1.81
CCOC(=O)C1=C(CN2CCc3ccccc32)NC(=O)NC1c1cc(C)ccc1C (centres undefined) 0.647
Cc1ccc(NC(=O)C2CC(c3ccc(F)cc3)=NO2)cc1 (centres undefined) 0.0436
COC(=O)CCCC1=CC2=CC(=O)C(C)(OC(=O)c3cccs3)C(=O)C2=CN1CC1CC1 (centres undefined) 1.17
O=C1CCCC2=C1C(c1ccccc1)n1c(s/c(=C/c3cccc(F)c3)c1=O)=N2 (centres undefined) 0.975
COc1ccc(OC)c(NC(=O)CN2CCN(C(=O)c3ccco3)CC2)c1 1.23
CC(C)C(=O)NC(=S)Nc1ccccc1F -0.107
Cc1cccc(NC(=O)CN2C(=O)CNC2=O)c1 -0.246
COC(C[C@@H](O)C[C@@H](O)[C@H](C)OCc1ccccc1)OC 0.484
C=CCCN(Cc1ccccc1)S(=O)(=O)c1ccccc1Br 0.0805
Cc1cc(C(=O)NCCCc2ccccc2)no1 0.538
Cc1ccc(CNC(=O)C2CC(c3ccccc3[N+](=O)[O-])=NO2)o1 (centres undefined) -1.03
CCN(c1ccccc1)S(=O)(=O)c1ccc(NC(=O)C(C)(C)C)cc1 -0.778
CCn1c(CSc2ncccn2)nnc1SCC(=O)N1c2ccccc2CC1C (centres undefined) 0.0736
c1cnc(Nc2nc(-c3ccc4ccccc4c3)cs2)nc1 0.515
Cc1ccc(-c2cc(=O)c3ccc(F)cc3[nH]2)cc1 -1.19
CNC(=O)c1[nH]cnc1C(=O)N[C@@H](CC(C)C)C(=O)OC(C)(C)C 0.371
COc1ccc(CC(=O)Nc2sc(Cc3ccccc3)c(C)c2C(N)=O)cc1 -0.493
C=CCn1c(Cn2nnc3ccccc32)nnc1SCC(=O)N/N=C/c1cc(Br)cc(OC)c1O 0.722
COc1ccc(-c2nc(CS(=O)CC(=O)N3CCc4ccccc4C3)c(C)o2)cc1 (centres undefined) 0.115
CC(C)(C)Oc1ccccc1Nc1nc(NCCO)nc(N2CCCC2)n1 0.107
COc1cccc(NC(=S)N(CCc2c(C)[nH]c3ccccc23)Cc2ccco2)c1 -2.67
O=C(c1ccc(F)cc1)c1c[nH]c(C(=O)NCc2cccnc2)c1 1.02
O=C(Nc1nnc(CCOCCOCCc2nnc(NC(=O)c3ccco3)s2)s1)c1ccco1 0.766
Cc1ccc(CNC(=O)c2ccccc2CCc2ccccc2)cc1 0.145
Cc1ccc(C(=O)NCC(=O)O)cc1S(=O)(=O)N1CCCCC1 1.06
CC1=CC(C)(C)N(C(=O)CSc2nccn2C)c2cc(C)ccc21 -0.49
